Legend:
[1] = system: Tyrosine-protein kinase ABL1 (Homo sapiens), P00519 [T315I]; conditions: at 1 µM
[2] = system: Tyrosine-protein kinase ABL1 (Homo sapiens), P00519 [Y253F]; conditions: at 0.1 µM
[3] = system: Tyrosine-protein kinase ABL1 (Homo sapiens), P00519 [Y253F]; conditions: at 1 µM
[4] = biological target: Tyrosine-protein kinase ABL1 (Homo sapiens) (UniProt P00519); conditions: at 0.1 µM
[5] = biological target: Tyrosine-protein kinase ABL1 (Homo sapiens) (UniProt P00519); conditions: at 1 µM
[6] = biological target: ALK tyrosine kinase receptor (Homo sapiens) (UniProt Q9UM73); conditions: at 0.1 µM
[7] = biological target: ALK tyrosine kinase receptor (Homo sapiens) (UniProt Q9UM73); conditions: at 1 µM
[8] = biological target: Tyrosine-protein kinase ABL2 (Homo sapiens) (UniProt P42684); conditions: at 0.1 µM
[9] = biological target: Tyrosine-protein kinase ABL2 (Homo sapiens) (UniProt P42684); conditions: at 1 µM
[10] = biological target: Tyrosine-protein kinase receptor UFO (Homo sapiens) (UniProt P30530); conditions: at 0.1 µM
[11] = biological target: Tyrosine-protein kinase receptor UFO (Homo sapiens) (UniProt P30530); conditions: at 1 µM
[12] = biological target: Tyrosine-protein kinase Blk (Homo sapiens) (UniProt P51451); conditions: at 0.1 µM
[13] = biological target: Tyrosine-protein kinase Blk (Homo sapiens) (UniProt P51451); conditions: at 1 µM
[14] = biological target: T1, Cytoplasmic tyrosine-protein kinase BMX (Homo sapiens) (UniProt P51813); conditions: at 0.1 µM
T1 sequence (whole entry): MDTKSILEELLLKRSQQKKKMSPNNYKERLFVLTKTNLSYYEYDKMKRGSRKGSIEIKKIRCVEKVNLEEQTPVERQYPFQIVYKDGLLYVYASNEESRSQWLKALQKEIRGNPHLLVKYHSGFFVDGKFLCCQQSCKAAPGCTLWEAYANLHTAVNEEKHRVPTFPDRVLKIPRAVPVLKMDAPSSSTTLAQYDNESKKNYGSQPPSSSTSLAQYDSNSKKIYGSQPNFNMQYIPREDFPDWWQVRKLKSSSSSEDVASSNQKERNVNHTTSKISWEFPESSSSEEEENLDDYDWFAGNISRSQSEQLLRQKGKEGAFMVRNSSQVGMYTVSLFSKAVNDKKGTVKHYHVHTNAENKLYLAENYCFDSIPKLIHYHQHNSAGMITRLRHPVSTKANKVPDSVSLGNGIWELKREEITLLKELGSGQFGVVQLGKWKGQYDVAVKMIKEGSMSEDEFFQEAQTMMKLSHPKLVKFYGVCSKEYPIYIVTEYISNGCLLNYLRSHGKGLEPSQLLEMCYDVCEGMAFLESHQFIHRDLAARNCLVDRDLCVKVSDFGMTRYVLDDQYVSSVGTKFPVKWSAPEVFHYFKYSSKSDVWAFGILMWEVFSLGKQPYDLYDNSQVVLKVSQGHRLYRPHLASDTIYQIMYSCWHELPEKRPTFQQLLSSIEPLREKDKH

[15] = biological target: T1, Cytoplasmic tyrosine-protein kinase BMX (Homo sapiens); conditions: at 1 µM
[16] = biological target: Protein-tyrosine kinase 6 (Homo sapiens) (UniProt Q13882); conditions: at 0.1 µM
[17] = biological target: Protein-tyrosine kinase 6 (Homo sapiens) (UniProt Q13882); conditions: at 1 µM
[18] = biological target: Tyrosine-protein kinase BTK (Homo sapiens) (UniProt Q06187); conditions: at 0.1 µM
[19] = biological target: Tyrosine-protein kinase BTK (Homo sapiens) (UniProt Q06187); conditions: at 1 µM
[20] = biological target: Tyrosine-protein kinase CSK (Homo sapiens) (UniProt P41240); conditions: at 0.1 µM;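 further: value given is the averaged percent inhibition of CSK kinase activity, from the GSK PKIS kinase inhibitor set screening panel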
Tyrosine-protein kinase CSK (Homo sapiens), sequence (P41240 2-450 limits assumed): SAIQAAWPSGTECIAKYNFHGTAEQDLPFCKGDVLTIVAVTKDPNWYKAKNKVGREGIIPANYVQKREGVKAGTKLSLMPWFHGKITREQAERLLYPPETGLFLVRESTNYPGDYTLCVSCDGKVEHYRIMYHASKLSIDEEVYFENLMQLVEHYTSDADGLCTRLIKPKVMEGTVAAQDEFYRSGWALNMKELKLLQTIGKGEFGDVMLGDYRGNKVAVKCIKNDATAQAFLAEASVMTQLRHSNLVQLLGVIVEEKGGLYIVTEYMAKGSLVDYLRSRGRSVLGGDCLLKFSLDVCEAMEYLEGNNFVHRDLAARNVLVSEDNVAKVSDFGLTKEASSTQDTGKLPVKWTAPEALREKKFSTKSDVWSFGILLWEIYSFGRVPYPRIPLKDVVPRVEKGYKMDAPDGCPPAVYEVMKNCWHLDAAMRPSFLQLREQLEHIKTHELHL

ALK tyrosine kinase receptor (Homo sapiens), sequence (Q9UM73 19-1620 limits assumed): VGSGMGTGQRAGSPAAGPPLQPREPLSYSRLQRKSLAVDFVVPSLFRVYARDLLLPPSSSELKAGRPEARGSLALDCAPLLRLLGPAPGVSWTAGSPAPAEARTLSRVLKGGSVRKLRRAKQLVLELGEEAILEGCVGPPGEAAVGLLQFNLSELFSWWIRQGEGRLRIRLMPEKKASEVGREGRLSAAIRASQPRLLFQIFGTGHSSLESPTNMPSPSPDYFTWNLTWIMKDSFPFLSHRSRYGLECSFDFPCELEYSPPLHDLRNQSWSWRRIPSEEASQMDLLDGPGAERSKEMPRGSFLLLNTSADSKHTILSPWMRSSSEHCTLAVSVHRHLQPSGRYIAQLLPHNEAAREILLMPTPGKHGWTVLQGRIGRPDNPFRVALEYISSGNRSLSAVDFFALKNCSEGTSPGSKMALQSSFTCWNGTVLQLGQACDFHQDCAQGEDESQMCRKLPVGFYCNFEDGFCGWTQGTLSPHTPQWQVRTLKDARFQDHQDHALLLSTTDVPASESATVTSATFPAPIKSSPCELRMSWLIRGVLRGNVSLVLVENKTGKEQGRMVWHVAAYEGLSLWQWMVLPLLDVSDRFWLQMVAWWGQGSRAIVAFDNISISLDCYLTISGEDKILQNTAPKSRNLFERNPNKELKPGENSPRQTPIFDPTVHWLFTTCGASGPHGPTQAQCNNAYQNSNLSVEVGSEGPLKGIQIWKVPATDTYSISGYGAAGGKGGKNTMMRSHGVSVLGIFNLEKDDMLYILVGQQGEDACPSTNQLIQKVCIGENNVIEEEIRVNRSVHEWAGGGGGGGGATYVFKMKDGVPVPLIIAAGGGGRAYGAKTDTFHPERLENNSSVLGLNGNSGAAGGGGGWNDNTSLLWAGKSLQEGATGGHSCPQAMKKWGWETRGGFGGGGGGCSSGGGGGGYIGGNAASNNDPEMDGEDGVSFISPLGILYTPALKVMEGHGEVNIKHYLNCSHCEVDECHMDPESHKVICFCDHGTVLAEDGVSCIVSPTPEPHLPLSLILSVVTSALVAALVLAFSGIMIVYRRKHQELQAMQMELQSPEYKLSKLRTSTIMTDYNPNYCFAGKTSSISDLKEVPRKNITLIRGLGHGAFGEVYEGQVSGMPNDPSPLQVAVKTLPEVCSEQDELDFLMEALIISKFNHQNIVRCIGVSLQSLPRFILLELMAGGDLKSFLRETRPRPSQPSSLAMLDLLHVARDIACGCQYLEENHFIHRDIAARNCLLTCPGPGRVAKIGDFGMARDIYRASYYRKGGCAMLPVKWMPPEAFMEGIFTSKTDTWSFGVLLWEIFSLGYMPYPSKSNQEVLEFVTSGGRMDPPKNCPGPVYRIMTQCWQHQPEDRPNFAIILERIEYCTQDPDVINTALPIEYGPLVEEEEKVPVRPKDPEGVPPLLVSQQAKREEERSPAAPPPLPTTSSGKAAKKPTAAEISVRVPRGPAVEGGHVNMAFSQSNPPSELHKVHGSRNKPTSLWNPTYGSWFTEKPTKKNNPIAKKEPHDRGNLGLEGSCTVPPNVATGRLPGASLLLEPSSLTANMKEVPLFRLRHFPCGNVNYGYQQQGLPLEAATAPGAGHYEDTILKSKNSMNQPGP
Tyrosine-protein kinase BTK (Homo sapiens), sequence (Q06187 whole entry): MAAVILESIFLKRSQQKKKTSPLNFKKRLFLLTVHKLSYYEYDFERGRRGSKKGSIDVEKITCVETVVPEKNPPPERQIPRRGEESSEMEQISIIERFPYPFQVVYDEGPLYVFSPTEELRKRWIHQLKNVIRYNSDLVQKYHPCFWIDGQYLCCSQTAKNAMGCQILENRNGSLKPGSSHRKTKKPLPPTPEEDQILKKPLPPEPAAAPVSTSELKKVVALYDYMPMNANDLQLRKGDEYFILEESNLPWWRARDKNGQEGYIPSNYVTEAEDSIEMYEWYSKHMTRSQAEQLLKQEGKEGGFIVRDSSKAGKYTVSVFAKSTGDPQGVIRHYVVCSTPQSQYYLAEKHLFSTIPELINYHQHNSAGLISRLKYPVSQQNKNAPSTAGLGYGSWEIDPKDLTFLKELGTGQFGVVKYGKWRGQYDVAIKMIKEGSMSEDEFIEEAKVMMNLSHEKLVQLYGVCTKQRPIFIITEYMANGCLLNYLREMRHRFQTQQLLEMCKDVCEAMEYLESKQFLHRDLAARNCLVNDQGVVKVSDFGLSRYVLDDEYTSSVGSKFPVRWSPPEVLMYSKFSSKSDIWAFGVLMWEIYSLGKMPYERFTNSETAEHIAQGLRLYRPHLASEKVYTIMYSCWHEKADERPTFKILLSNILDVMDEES
Tyrosine-protein kinase receptor UFO (Homo sapiens), sequence (P30530 whole entry): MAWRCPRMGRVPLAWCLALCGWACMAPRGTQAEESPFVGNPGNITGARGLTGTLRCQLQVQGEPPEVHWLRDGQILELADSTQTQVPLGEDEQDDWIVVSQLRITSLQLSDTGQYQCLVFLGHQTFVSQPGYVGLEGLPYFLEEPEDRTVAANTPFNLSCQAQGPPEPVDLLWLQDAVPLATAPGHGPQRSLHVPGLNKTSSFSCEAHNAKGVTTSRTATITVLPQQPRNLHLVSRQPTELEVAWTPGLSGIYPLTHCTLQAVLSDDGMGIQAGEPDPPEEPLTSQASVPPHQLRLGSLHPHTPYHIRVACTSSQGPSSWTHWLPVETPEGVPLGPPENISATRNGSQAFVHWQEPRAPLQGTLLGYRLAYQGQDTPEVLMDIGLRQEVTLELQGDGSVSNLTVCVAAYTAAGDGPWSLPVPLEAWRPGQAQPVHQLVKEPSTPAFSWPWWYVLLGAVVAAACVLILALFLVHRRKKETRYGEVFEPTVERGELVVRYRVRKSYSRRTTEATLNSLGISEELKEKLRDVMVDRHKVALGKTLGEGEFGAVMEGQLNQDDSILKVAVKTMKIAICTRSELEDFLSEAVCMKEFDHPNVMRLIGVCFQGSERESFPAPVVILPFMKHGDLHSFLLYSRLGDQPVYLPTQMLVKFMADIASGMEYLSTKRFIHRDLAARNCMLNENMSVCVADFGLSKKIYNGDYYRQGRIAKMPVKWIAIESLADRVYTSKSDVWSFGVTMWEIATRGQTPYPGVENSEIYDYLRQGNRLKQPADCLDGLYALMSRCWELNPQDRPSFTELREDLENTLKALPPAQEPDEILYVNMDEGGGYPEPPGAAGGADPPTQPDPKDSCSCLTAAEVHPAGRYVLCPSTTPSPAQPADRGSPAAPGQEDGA
Tyrosine-protein kinase ABL2 (Homo sapiens), sequence (P42684 whole entry): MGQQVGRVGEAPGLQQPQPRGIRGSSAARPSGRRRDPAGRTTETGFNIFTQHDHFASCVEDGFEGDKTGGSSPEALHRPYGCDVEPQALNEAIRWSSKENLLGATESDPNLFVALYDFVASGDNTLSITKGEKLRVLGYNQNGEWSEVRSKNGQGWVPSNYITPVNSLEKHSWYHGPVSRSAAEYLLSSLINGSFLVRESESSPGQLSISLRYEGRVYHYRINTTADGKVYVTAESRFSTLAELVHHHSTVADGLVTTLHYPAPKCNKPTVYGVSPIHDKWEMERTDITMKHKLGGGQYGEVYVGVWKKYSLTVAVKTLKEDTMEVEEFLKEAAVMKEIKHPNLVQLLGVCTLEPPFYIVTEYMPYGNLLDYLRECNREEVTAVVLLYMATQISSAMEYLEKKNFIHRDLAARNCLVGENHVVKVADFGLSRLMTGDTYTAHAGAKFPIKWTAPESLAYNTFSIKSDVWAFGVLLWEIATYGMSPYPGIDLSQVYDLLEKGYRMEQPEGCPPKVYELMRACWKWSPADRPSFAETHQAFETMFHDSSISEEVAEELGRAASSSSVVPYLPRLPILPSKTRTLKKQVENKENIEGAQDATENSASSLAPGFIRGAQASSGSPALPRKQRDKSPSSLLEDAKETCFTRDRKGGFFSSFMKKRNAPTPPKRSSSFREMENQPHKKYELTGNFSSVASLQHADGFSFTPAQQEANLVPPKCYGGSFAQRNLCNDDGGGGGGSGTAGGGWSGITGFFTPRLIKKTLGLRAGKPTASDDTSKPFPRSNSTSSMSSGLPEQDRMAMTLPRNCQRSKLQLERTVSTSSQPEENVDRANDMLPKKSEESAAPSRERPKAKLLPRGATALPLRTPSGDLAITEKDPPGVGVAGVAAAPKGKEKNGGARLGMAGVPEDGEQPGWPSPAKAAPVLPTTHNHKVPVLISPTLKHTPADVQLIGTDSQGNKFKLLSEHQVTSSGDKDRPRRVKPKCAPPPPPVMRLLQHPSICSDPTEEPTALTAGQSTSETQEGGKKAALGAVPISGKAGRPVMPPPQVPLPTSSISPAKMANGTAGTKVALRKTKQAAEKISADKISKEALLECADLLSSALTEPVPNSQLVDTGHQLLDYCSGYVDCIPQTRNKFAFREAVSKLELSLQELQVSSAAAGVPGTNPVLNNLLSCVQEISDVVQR

SMILES	inhibition [1] [%]	inhibition [2] [%]	inhibition [3] [%]	inhibition [4] [%]	inhibition [5] [%]	inhibition [6] [%]	inhibition [7] [%]	inhibition [8] [%]	inhibition [9] [%]	inhibition [10] [%]	inhibition [11] [%]	inhibition [12] [%]	inhibition [13] [%]	inhibition [14] [%]	inhibition [15] [%]	inhibition [16] [%]	inhibition [17] [%]	inhibition [18] [%]	inhibition [19] [%]	inhibition [20] [%]
CN(c1ccc(NC(=O)Nc2ccc(OC(F)(F)F)cc2)cc1)c1ccnc(Nc2cccc(S(N)(=O)=O)c2)n1	86.2	39.2	81.5	14.3	71	1.46	4.22	20.2	71.9	-2.29	16.2	29.4	86.3	5.28	26.1	16.1	77.1	0.33	5.19	3.6
NC(=O)c1sc(-n2cnc3ccccc32)cc1OCc1ccccc1Br	4.17	2.98	5.62	4.27	9.67	4.26	6.94	4.44	7.23	-6.14	-4.14	2.16	3.7	3.03	4.96	1.74	7.25	-0.65	-0.19	1.13
FC(F)(F)c1ccc(-c2nn3ncccc3c2-c2ccnc(Nc3ccc4c(c3)OCCO4)n2)cc1	9.38	0.98	7.07	5.3	13.7	-1.39	1.59	5.58	9.47	8.69	7.56	3.74	15.7	2.61	0.4	-0.58	12	0.26	7.22	-0.13
CCn1c(-c2nonc2N)nc2ccc(F)cc21	5.94	2.99	6.49	3.48	3.51	5.2	5.27	3.97	6.07	-7.61	-5.29	3.96	4.5	5.08	6.05	4.83	8.38	0.19	-0.49	5.53
NC(=O)c1cccc(Nc2nccc(Nc3cccc(F)c3)n2)c1	17.1	12.8	63.8	11.6	55.6	0.23	10.1	11.5	51.9	-1.82	-2.93	0.38	13.8	4.88	37.9	4.3	36.2	0.63	7.3	0.49
Cc1ccc(NC(=O)CC2CC2)cc1-c1ccc(C(=O)NCC2CC2)cc1	2.68	5.1	5.33	6.36	8.53	1.68	3.58	8.79	7.68	-3.14	-1.55	2.42	2.73	1.08	5.01	4.58	5.79	1.4	2.39	4.41
CN(C)C(=O)O[C@@H]1CN[C@@H](C#Cc2cc3ncnc(Nc4ccc(OCc5cccc(F)c5)c(Cl)c4)c3s2)C1	-0.07	1.53	3.44	1.35	6.2	1.27	1.3	1.71	8.08	-0.96	2.48	2.22	3.83	1.11	3.41	-0.15	2.41	-0.22	1.84	-1.53
ON=C1CCc2cc(-c3nc(C4CCNCC4)[nH]c3-c3ccncc3)ccc21	1.59	0.98	1.65	1.37	4.12	2.45	4.92	2.12	6.46	-1.8	2.54	0.32	2.67	1.43	-1.75	-0.84	-2.02	-1.11	3.08	-4.87
NS(=O)(=O)c1cccc(-c2cc3ccncc3cc2OCc2ccccc2)c1	2.66	2.88	5.09	4.3	12.2	2.82	7.12	4.36	15.2	-7.61	-7.14	2.09	6.09	-0.13	4.21	4.43	4.64	-0.27	0.84	5.62
CCCN1CCCC(c2ccc(Nc3nc(Nc4cc(F)ccc4C(N)=O)c4cc[nH]c4n3)c(OC)c2)C1 (stereo not given)	12.1	4.98	9.67	3.75	9.3	98.2	86.3	2.38	3.99	9.62	57.4	2.11	6.81	5.67	5.71	18.1	67.8	0.49	-1.31	2.66
Cc1ccc2c(-c3ccnc(Nc4ccc5c(c4)OCCO5)n3)c(-c3ccc(C(F)(F)F)cc3)nn2n1	-0.15	0.22	4.3	2.59	4.52	2.45	1.5	2.56	5	0.41	1.14	3.28	4.48	–	0.94	0.39	3.26	0.75	1.71	-2.99
CC(C)c1ccc2c(c1)NC(=O)/C2=N/Nc1ccc(S(N)(=O)=O)cc1	6.52	4.59	28.8	6.22	32.8	-0.35	2.81	3.65	25.7	-0.26	0.13	1.27	14	0.14	6.03	0.98	1.26	-0.25	0.07	-1.01
COc1cc(Nc2nccc(-c3cnn4ncccc34)n2)cc(OC)c1	40.3	13.7	59.6	9.67	62.7	5.68	44.8	10.5	69.6	2	20.7	2	24.8	7.04	31.3	0.23	17.6	1.94	11.3	2.91
CC(C)c1ccc(Nc2nccc(-c3cnn4ncccc34)n2)cc1	10.6	4.68	10	3.33	13.3	4.56	23.7	4.44	10.6	-4.19	0.39	1.48	4.76	–	5.9	3.47	6.47	-1.04	-0.53	4.27
Cc1ccc2c(-c3ccnc(Nc4cccc(C(F)(F)F)c4)n3)c(-c3ccccc3)nn2n1	20.8	12.2	53.3	7.07	36.1	3.25	3.77	-9.35	33.7	-5.69	-3.9	12.4	68.1	7.21	38.2	15.5	70.9	0.51	5.18	4.63
O=C(Nc1ccc(Oc2ccc3[nH]c(NC(=O)c4ccco4)nc3c2)cc1)Nc1cc(C(F)(F)F)ccc1F	94.4	38	84	27.9	72.2	-1.81	7.58	35.6	66.4	16.1	60.5	-3.12	1.7	-2.09	1.74	1.76	3.78	-3.7	-3.03	2.94
Nc1nccc(-c2c(-c3ccc(F)cc3)ncn2CCCN2CCOCC2)n1	3.9	3.98	6.6	2.4	7.25	2.67	4.91	2.67	0.55	-5.59	–	2.93	5.42	3.6	2.77	4.81	10.8	-0.92	-0.14	2.1
Nc1nccc(C#Cc2cncnc2Nc2ccc(OCc3cccc(F)c3)c(Cl)c2)n1	2.7	3.75	2.69	4.16	9.58	3.59	6.28	3.79	3.33	-7.36	1.72	3.54	5.98	1.74	8.65	4.52	3.74	0.96	7.04	10.2
CCS(=O)(=O)c1ccc(OC)c(Nc2ncc(-c3cccc(OC)c3)o2)c1	26.5	48.5	86.3	29.8	77.7	2.9	8.1	27.3	72.6	-3.48	-1.98	10.4	64.3	-2.1	25.9	6.68	40.7	3.67	21.6	-0.51
COc1cc2ncn(-c3cc(OCc4ccccc4S(C)(=O)=O)c(C#N)s3)c2cc1OC	32.6	13.8	48.8	9.66	49	4.25	9.85	4.77	18	–	43.5	16.6	72.3	1.45	33.1	4.42	9.89	1.87	11.8	7.28
COc1ccc(-c2nn3ncccc3c2-c2ccnc(Nc3cccc(C(F)(F)F)c3)n2)cc1	5.9	1.53	5.56	5.5	4	3.3	5.15	2.28	6.55	-4.48	-2.69	2.61	7.74	2.37	-4.27	2.5	17.9	0.09	1.7	2.1
COc1cccc(-n2ncc3c(N/N=C/c4ccc(C)cc4)ncnc32)c1	23.2	31.8	76.1	13	62.1	12.4	22.3	64.2	40.5	-3.91	-6.6	3.17	7.15	5.21	10.6	3.4	5.43	-0.28	0.44	2.91
C[C@@H](Oc1cc(-n2cnc3ccc(OC[C@@H](O)CO)cc32)sc1C(N)=O)c1ccccc1Cl	12.4	-0.46	10.3	-0.45	11.7	-0.7	4.65	0.97	7.64	2.21	3.2	-0.24	3.09	4.05	0.31	–	-0.38	-0.29	-0.5	-0.73
O=S(=O)(CCOCc1ccc(-c2ccc3ncnc(Nc4ccc(OCc5cccc(F)c5)c(Cl)c4)c3c2)o1)c1ccccc1	0.23	1.1	1.05	2.88	5.13	0.65	3.74	2.62	6.65	-0.96	1.46	-1.07	1.68	-0.56	1.08	0.18	1.77	-1.67	-1.3	1.76
Cc1nc(-c2ccccc2)n2nc(NCCCN3CCOCC3)ncc12	7.48	1.75	3.67	5.87	5.41	2.79	4.11	2.85	4.35	-1.08	-0.92	2.04	4.14	3.56	5.57	-2.39	2.23	0.19	0.66	-0.24
Cc1ccc(Nc2ccnc(Nc3cccc(C(N)=O)c3)n2)cc1O	39.8	80.4	94.1	56.4	79.5	-0.94	10.9	50.8	77.1	-5.49	0.42	11.8	71.2	14.1	56.7	48.9	91.5	3.4	29.1	10.8
COc1cc2ncnc(Nc3ccc4c(cnn4Cc4ccccc4)c3)c2cc1OC	7.47	2.86	4.15	3.47	3.36	1.67	3.06	0.85	4.75	-3.79	-3.18	13.9	60.8	3.73	23.4	13.1	53.2	4.09	29.1	11.1
